This excerpt belongs to a sample that is enriched for hits.
Pf Dd2 inh: Plasmodium falciparum Dd2 growth inhibition; P. falciparum Dd2 growth, SYBR Green, 72 h; AID 1347417; actives 4.3% (n = 120,000); Potency, µM (series often up to 28.9 µM), without a hit: at the highest dose activity, negative = inhibition, usual class: inhibitors; active = well fitted inhibition curve with a large enough effect;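 note: plate controls were DMSO vehicle for no effect and reference drug for full effect; nearly all actives have a fitted effect of over 65% in size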
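Infected erythrocytes (Dd2, 0.3% parasitemia, 2.5% hematocrit final) are added to compound in RPMI-1640/Albumax II medium, grown 72 h at 37C in low oxygen, then lysed with saponin/Triton-X containing SYBR Green and read by fluorescence.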
* = called active by the depositor; i = inactive; [ ] = another dose, or the depositor's remark. Potency is the fitted concentration of half-maximal effect.

SMILES | Pf Dd2 inh
CC1CN(c2ccccc2C#N)C(=O)CN1C(=O)Cc1c[nH]c(=O)[nH]c1=O (stereo not drawn) | -1%
CC1(c2ccccc2)CCCN(c2cncc(C(=O)N3CCOCC3)n2)C1 (stereo not drawn) | 11µM*
O=C1CCN(C(=O)COc2ccccc2)CCCC(CO)CCN1 (stereo not drawn) | -4%
O=C1N2CCCC2CN1C1CCN([S+](=O)([O-])c2cccc(C(F)(F)F)c2)CC1 (stereo not drawn) | -24%
Cc1nc(NC(C)c2nc(-c3cccnc3)no2)c2cccnc2n1 (stereo not drawn) | 3.5µM*
CCOc1ccc(Nc2c3c(nc4nncn24)CCC3)cc1 | -7%
Cc1ccc(-c2noc(CCCc3nc(-c4cccnc4)no3)n2)nn1 | i
CC(C)C(=O)Nc1ccc2c(c1)CN(CCc1ccc(F)cc1)C(=O)C(C)O2 (stereo not drawn) | i
O=C1[C@@H]2C[C@@H](CN2C(=O)c2ccccc2)Oc2ccccc2N1CC1CC1 | 5%[44.1 µM]
Cn1cnc(S(=O)(=O)N2CC[C@@H]3C(=O)NCCCCCCN(Cc4ccncc4)[C@@H]3C2)c1 | 15%
C[C@@]1(O)CCN(Cc2ccc(Br)o2)C[C@H]1N1CCCC1 | -22%[5.79 µM]
O=C(c1ccccc1)N1CCC(Cc2nc(C3CCOCC3)no2)CC1 | 40%
CCN1C(=O)CCN(C(=O)Cc2cccc(OC)c2)CC12CCOCC2 | 20%
O=C(c1cccnc1)N1CCC2(CC1)COc1ccccc1NC2=O | 19%
CCc1noc(-c2ccn3c(CNC(=O)CCCc4ccccc4)nnc3c2)n1 | -12%
COCCNc1ncccc1-c1noc([C@@H]2CCCN2C2CCC2)n1 | -18%[44.1 µM]
CCn1nccc1C(=O)N1CCC2(CC1)NC(=O)N(c1cccc(F)c1)N2 | 25%
CCC(C)NC(=O)C1COC2(CCN(C(=O)CC(C)(C)C)CC2)N1C(=O)c1cccc(C)c1 (stereo not drawn) | i
COc1ccc(NC(=O)c2sc3nc4c(cc3c2N)CN(Cc2ccccc2)CC4)cc1OC | i
CCOc1ccc(-c2cc3c(=O)n(CCNC(=O)c4cccc(Cl)c4)ccn3n2)cc1 | i
O=C(Cn1nc2c(cc1=O)CCCC2)NCCn1cnc2ccccc21 | 12%
COc1ccc(CCNc2nc(SCc3cccc(F)c3)nc3ccccc23)cc1OC | -18%
O=C(Nc1sc2c(c1C(=O)Nc1ccccc1)CCC2)c1ccc(Br)cc1 | 11%
CC(C)CN[C@H]1[C@H](O)[C@@H](N2CCC(Cc3ccccc3)CC2)[C@@H]2OC[C@H]1O2 | 4µM*
O=C(Cn1nc(-c2cccs2)ccc1=O)NC1CCCc2c1[nH]c1ccccc21 (stereo not drawn) | 1%
SMILES | Pf Dd2 inh
Cc1noc(C)c1C(=O)N1CCC2(CC1)NCCc1c2[nH]c2ccccc12 | -24%
COc1cccc(CN2CC[C@H]3COC(=O)N3c3cc(F)ccc3C2)c1 | i
O=C(c1ccsc1)N1CCC(c2n[nH]c(=O)n2Cc2ccc(F)cc2)CC1 | -4%
Cc1ccc(CNC(=O)N2CCCC(CN3CCCC3)CC2)cc1 (stereo not drawn) | 4.5µM*
CS(=O)(=O)N1CCC(C2CCN(Cc3ccc(Br)o3)C2)CC1 (stereo not drawn) | 4.5µM*
FC(F)(F)c1ccc(N2C3CCC2CN(Cc2cccc(-c4cccnc4)c2)C3)cc1 | 11µM*
Cc1noc(C)c1CN1CCc2nc(C(=O)Nc3cccc(C(F)(F)F)c3)oc2CC1 | 13µM*
CCS(=O)(=O)N1CCCCCCNC(=O)[C@@H]2C[C@@H](C(=O)N3CCc4ccccc4C3)C[C@@H]21 | i
COc1ccc(-c2noc(CC3CCN(C(=O)CCCc4ccccc4)CC3)n2)cc1 | -26%
CCOc1ccc(CNCc2c(C(=O)O)n(Cc3ccc(C)cc3)c3cc(C)ccc23)cc1 | -2%
COc1ccc(-c2cnc(Nc3cccc(N[S+](C)(=O)[O-])c3)c3c2CCO3)cn1 | i
O=C(NC1CC1)c1ccc2nnc(-c3cccnc3)n2c1 | 24%[44.1 µM]
O[C@@H]1C[C@@H](c2nc(-c3ccc4c(c3)OCO4)no2)N(CC2CCCCC2)C1 | i
Oc1ccccc1-c1nc2cnccn2c1Nc1ccc(Cl)cc1 | 2.5µM*
CCOc1ccc2oc(=O)cc(CN3CCN(c4ccccc4)CC3)c2c1 | i
O=C(Nc1ccc([C@@H](O)[C@H]2COCC(=O)N2Cc2ccc(F)cc2)cc1)c1ccccc1 | i
NCC1CCCN(Cc2ccc(-c3nc(-c4cccnc4)cc(=O)[nH]3)cc2)C1 (stereo not drawn) | -17%
CCCOc1ccccc1C1C(C(=O)Nc2ccccc2)=C(C)Nc2nnnn21 (stereo not drawn) | 83%
O=C(c1ccccc1)N1CCC2(C1)C(=NC1CCCCC1)NC(=O)N2c1cc(F)cc(F)c1 (stereo not drawn) | 9%
COc1ccccc1OC1(C(=O)O)CCN(Cc2ccccc2F)CC1 | 4%
O=C(CCC(=O)N1CC2CCCN2c2ccccc21)NCc1cccc(Cl)c1 (stereo not drawn) | 11%
CN(C)Cc1cc(C[C@@H]2C[C@H](NCc3ccc(F)cc3)C2(C)C)no1 | 3.2µM*
Cc1nnc(-c2cc(-c3ccncc3)ccn2)n1CCN1CCOCC1 | -22%[44.1 µM]
Cc1cc(C)c(NC(=O)CSc2nc(-c3ccc(F)cc3)nc3c2Cc2c(CO)cnc(C)c2O3)c(C)c1 | 11%
CC(C)c1ccc(N2CC(C(=O)N(C)Cc3cnccn3)CC2=O)cc1 (stereo not drawn) | -14%
SMILES | Pf Dd2 inh
O=C(O)c1cc2c(s1)CN(C1CCCC1)C2 | -3%
COc1cc(OC)c(NC(=O)c2ccc3c(Cl)c4c(nc3c2)CCCC4)cc1Cl | 14%
COCCCNC(=O)c1ccc(CSc2nc3cccnc3n2Cc2ccc(OC)cc2)cc1 | -15%
COc1ccc(C(C)NC(=O)c2ccc(-c3ccc(N4CCSCC4)nc3)cc2)cc1 (stereo not drawn) | i
Cc1ccc(CNC(=O)CSc2nc3n[nH]c(C)c3c(=N)n2-c2ccccc2Cl)cc1 | 3.5µM*
COc1ccc(-c2nc(C)nc3c2CN(C(=O)c2ccc(C)cc2)CC3)cc1 | -13%
Cc1ccc2c(C(=O)NCCc3cccnc3)cc(NC(=O)C(C)C)cc2n1 | -12%
CC(C)(C)C(=O)Nc1nc2c(s1)C[C@@H]1[C@](C)(CO)[C@H](O)CC[C@@]1(C)[C@@H]2CC(=O)NCc1ccco1 | i
Cc1cccc(C(=O)N2C(C(=O)NCc3ccccc3)COC23CCN(C(=O)CC(C)(C)C)CC3)c1 (stereo not drawn) | 7.9µM*
CCOC(=O)c1c(C)n(-c2ccccc2)c2ccc(OC(=O)c3c(F)cccc3F)cc12 | -16%
CN(Cc1ccccc1)C(=O)[C@H]1O[C@H](CCN2CCN(c3ccccc3)CC2)CC[C@@H]1O | 4.5µM*
O=C1c2c(nc(CNc3ccc(OC(F)(F)F)cc3)n2Cc2ccccc2)NCCN1CCN1CCOCC1 | 5µM*
Cc1ccc(C)c(S(=O)(=O)c2nnn3c2nc(N2CCN(C)CC2)c2sccc23)c1 | 8.9µM*
CC(C)n1cc2cc(C(=O)NC3CCCCCC3)sc2c1 | i
O=C1NCCCCCN(C(=O)c2ccco2)[C@H]2CCC[C@@H]12 | 3%
Cc1ccc(-c2noc([C@@H]3CCCN3C(=O)c3ccc4c(c3)OCO4)n2)cc1 | 0%
CC1(CNC(=O)C2COc3ccccc3O2)CCOCC1 (stereo not drawn) | -1%
COc1cccc(OCc2nc3c(n2Cc2ccccc2)C(=O)N(CCOc2ccccc2)CCN3)c1 | -19%
Cc1cc(C)cc(Nc2nc(-c3ccccc3F)no2)c1 | 13µM*

Assay outcomes: PubChem BioAssay, National Center for Advancing Translational Sciences (NCATS)
